Reference: PubChem BioAssay (NCATS)
Values joined by “and” are separate entries in the source; they are usually repeats but may differ in a detail not shown here. Equal values may be shown once. A number with no mark means an inactive call. Results filed as inconclusive are left out. A call without a number means that no potency is given here. Active and inactive are the calls of the source. Unless noted, calls come from the whole dose curve; as a rule, active = well fitted curve in the direction sought with a large enough effect; inconclusive = small, poorly fitted or top-dose-only effect, or another doubt; inactive = no such curve, though single readings can be large; an effect the other way counts as inactive or inconclusive.

Tests used:
[1] = molecular target: Mitogen-activated protein kinase 10 (Mus musculus) (UniProt Q61831); experiment: JNK3 AlphaScreen Assay (AID 530; active = well fitted curve in either direction with a large enough effect, not every such curve was filed as active;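 note: kinase came from lysate of stimulated human HepG2 cells; signal reports phosphorylation of biotinylated GST-cJun 1-79 at Ser73 with 10 µM ATP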)
Procedure, shortened: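 qHTS titrations with 15 min compound pre-incubation before adding ATP (10 uM final). Read-out: AlphaScreen of Ser73-phosphorylated biotin-GST-cJun using HepG2 lysate JNK3 activated by IL-1β and TNFα.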

[2] = Cell Viability - N2a (AID 540); details: N2a mouse neuroblastoma cell viability; activity change, negative = cytotoxicity: at 92.2 µM (top of the series);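 note: cells exposed to compound for 40 h at 37 °C; nearly all actives have a fitted effect of over 45% in size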
Procedure, shortened: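 Cytotoxicity was scored as loss of cellular ATP in N2a cells, a mouse neuroblastoma line. Compounds are applied in a qHTS concentration series for 40 hr at 37 °C.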

[3] = Cell Viability - Renal Proximal Tubule (AID 545);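 note: cells exposed to compound for 40 hours; nearly all actives have a fitted effect of over 40% in size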
Procedure, shortened: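 Cytotoxicity is scored as a concentration-dependent drop in cellular ATP in primary rat renal proximal tubule cells exposed for 40 hr. AC50 derives from Hill modelling.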

[4] = Cellular Toxicity (caspase-3) SHSY5Y (AID 657);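 note: cells exposed to compound for 16 hours at 37 °C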
Procedure, shortened: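 Cells plated and incubated 5 h at 37 °C, dosed over a concentration range, incubated 16 h, then given Caspase-Glo 3/7 reagent for 1 h at room temperature before luminescence reading. Staurosporine (10 uM) defined full stimulation.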

[5] = molecular target: Cytochrome P450 3A4 (Homo sapiens) (UniProt P08684); experiment: qHTS Assay for Inhibitors and Substrates of Cytochrome P450 3A4 (AID 884); note: nearly all actives have a fitted effect of over 50% in size; note: potency is the fitted concentration of half-maximal effect
Procedure, shortened: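 Luminescent readout of luciferin produced by CYP3A4 (20 nM) dealkylation of Luciferin-PPXE, 25 uM (its KM). NADPH-driven reaction ran 60 min at RT after 10 min compound preincubation; data scaled to 57 uM ketoconazole as 100% inhibition.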

[6] = Cell Viability - LYMP2-023 (AID 975);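 note: cellular ATP measured by luciferase luminescence as viability proxy; cells exposed to compound for 24 hours at 37 °C; nearly all actives have a fitted effect of over 55% in size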
Procedure, shortened: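 Steps: seed 2500 human lymphoblastoid cells per well, incubate 5 hr at 37 C, add compound for 24 hr at 37 C, add CellTiter-Glo, hold 30 min at room temperature, read luminescence. AC50 derived by Hill modelling.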

[7] = Cell Viability - LYMP1-002 - Assay at 24 hr (AID 993)
Procedure, shortened: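 Acute toxicity is measured as concentration-dependent loss of cellular ATP in a human lymphoblastoid line (Coriell LYMP1-002) after 24 h treatment in complete medium. ATP is quantified by luciferase luminescence and AC50 derived by Hill modelling.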

[8] = molecular target: Peroxisome proliferator-activated receptor gamma (Homo sapiens) (UniProt P37231); experiment: qHTS assay for small molecule agonists of peroxisome proliferator-activated receptor gamma signaling (AID 588536; active = well fitted curve in the direction sought with a large enough effect in the signal ratio, with a control signal flat, not every such curve was filed as active; the % refers to the signal ratio)
Procedure, shortened: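 Cells were plated and held 6–6.5 h at 37 C, then compounds were added as a titration series. After a further 16 h, CCF4 dye was loaded for 2 h at room temperature and emission at 460/530 nm recorded.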

[9] = molecular target: Vitamin D3 receptor (Homo sapiens) (UniProt P11473); experiment: qHTS assay for small molecule antagonists of vitamin D receptor signaling (AID 588541; calls by dose curve;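 note: receptor activated by calcitriol during compound treatment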)
Procedure, shortened: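 Antagonist-mode beta-lactamase reporter assay: HEK293T VDR-UAS-bla cells were exposed to titrated compound alongside 1-alpha,25-dihydroxyvitamin D3 at 3 nM final for 16 h. Values were normalized to the 50 nM agonist control and DMSO basal, with IC50 and efficacy from Hill equation fits.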

[10] = molecular target: Thyroid hormone receptor beta (Homo sapiens) (UniProt P10828); experiment: qHTS assay for small molecule antagonists of thyroid hormone receptor beta signaling (AID 588547; active = well fitted inhibition curve with a large enough effect in the signal ratio, with a control signal flat, not every such curve was filed as active; the % refers to the signal ratio;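 note: cells stimulated with 0.4 nM T3 agonist during compound exposure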); details: TR-UAS-bla HEK293, beta-lactamase ratio, antagonist mode, 18 h
Procedure, shortened: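 Inhibition of T3-driven (0.4nM final) beta-lactamase reporter activity was measured over 0.59 nM to 92 uM compound after 18 h at 37 C. The cells were GripTite HEK293 TR-UAS-bla in charcoal/dextran-stripped serum, with CCF4 ratio read-out and IC50 from Hill fits.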

[11] = molecular target: Voltage-gated inwardly rectifying potassium channel KCNH2 (Homo sapiens) (UniProt Q12809); experiment: qHTS Assay for Small Molecule Inhibitors of the Human hERG Channel Activity (AID 588834);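 note: lower thallium flux fluorescence means stronger hERG block; nearly all actives have a fitted effect of over 50% in size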; note: potency is the fitted concentration of half-maximal effect
Procedure, shortened: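 Cells were infected with hERG-BacMam virus for 4 hrs at room temperature, grown overnight, then seeded at 2000/well. After dye loading and roughly 10 min compound treatment, thallium influx was triggered and fluorescence recorded.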

[12] = qHTS assay for small molecule disruptors of the mitochondrial membrane potential - 1 hr assay (AID 651754; calls by dose curve; note: nearly all actives have a fitted effect of over 35% in size)
Procedure, shortened: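 Loss of mitochondrial potential shifts the cationic dye from red mitochondrial aggregates to green cytoplasmic monomers. Cells (HepG2) are treated with compound for 1 hr before a 30 min dye incubation at 37C.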

[13] = qHTS assay for small molecule disruptors of the mitochondrial membrane potential - 5 hr assay (AID 651755; calls by dose curve; note: nearly all actives have a fitted effect of over 40% in size)
Procedure, shortened: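 Membrane-potential dye readout: red aggregate (540 ex/590 em) versus green monomer (490 ex/535 em) fluorescence after 30 min dye loading, following 5 hr compound exposure at 37C of overnight-plated HepG2 cells.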

[14] = molecular target: Tumor necrosis factor (Homo sapiens) (UniProt P01375); experiment: qHTS assay to identify small molecules that stimulate Tumor Necrosis Factor-alpha (TNF-alpha) secretion (AID 651757; active = well fitted curve in the direction sought with a large enough effect in the signal ratio; the % refers to the signal ratio)
Procedure, shortened: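 Human monocytic THP-1 cells are plated, treated with compound and held at 37 C for 17 hrs. Labeled anti-TNF-alpha antibody mixture is then added; after 3 hr at room temperature, TR-FRET signal reports secreted TNF-alpha.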

[15] = molecular target: Nuclear receptor ROR-gamma (Homo sapiens) (UniProt P51449); experiment: qHTS assay for small molecule antagonists of the retinoid-related orphan receptor gamma (ROR-gamma) signaling pathway (AID 651802);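 note: CHO cells with doxycycline-induced ROR-gamma expression; nearly all actives have a fitted effect of over 60% in size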
Procedure, shortened: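 Steps: cells dispensed; compound or DMSO transferred by pin tool; doxycycline added to induce the ROR response element-driven luciferase; plates held 16hr at 37C; ONE-Glo added and luminescence measured.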

[16] = qHTS assay for small molecule agonists of the antioxidant response element (ARE) signaling pathway measured by Nrf2-dependant transcriptional activity - cell viability counter screen (AID 720653; active = well fitted curve in the direction sought with a large enough effect in the repeat runs; an effect the other way counts as inactive or inconclusive); details: ARE-bla HepG2 viability, CellTiter-Glo ATP luminescence, 16 h; stronger effect = lower value
Procedure, shortened: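 Cytotoxicity counter screen: intracellular ATP quantified by CellTiter-Glo luminescence in the same ARE-bla HepG2 plates, after 16 h compound exposure and a 2 h beta-lactamase substrate step.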

[17] = qHTS assay for cell viability of HEK293 cells (AID 743288); details: ATP luminescence (CellTiter-Glo), 18 h, stronger effect = lower value; note: nearly all actives have a fitted effect of over 50% in size
Procedure, shortened: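 Quantitative high-throughput screen: compounds were pinned onto parental HEK293 cells (2,000 per well) after a minimum 5 h settling at 37 C, incubated 18 h at 37 C, and intracellular ATP measured by luciferase luminescence.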

[18] = molecular target: Nuclear receptor subfamily 1 group I member 2 (Rattus norvegicus) (UniProt Q9R1A7); experiment: qHTS assay for small molecule activators of the rat pregnane X receptor (rPXR) signaling pathway (AID 651751; call rule not given here); details: rPXR reporter cells, luciferase (One-Glo), 24 h
[19] = qHTS assay for small molecule activators of the human pregnane X receptor (PXR) signaling pathway (AID 720659; call rule not given here)
[20] = MultiTox-Fluor Cytotoxicity Assay - LYMP1-002 - Dead Cells (AID 960); note: nearly all actives have a fitted effect of over 60% in size
Procedure, shortened: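 Cells were plated, rested 5 hr, then treated with compound dilution series for 16 hr at 37 C. After adding substrate reagent and 60 min at room temperature, dead-cell protease fluorescence gave concentration-response curves fitted by the Hill equation.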

Vitamin D3 receptor (Homo sapiens), sequence (P11473 whole entry, looked up): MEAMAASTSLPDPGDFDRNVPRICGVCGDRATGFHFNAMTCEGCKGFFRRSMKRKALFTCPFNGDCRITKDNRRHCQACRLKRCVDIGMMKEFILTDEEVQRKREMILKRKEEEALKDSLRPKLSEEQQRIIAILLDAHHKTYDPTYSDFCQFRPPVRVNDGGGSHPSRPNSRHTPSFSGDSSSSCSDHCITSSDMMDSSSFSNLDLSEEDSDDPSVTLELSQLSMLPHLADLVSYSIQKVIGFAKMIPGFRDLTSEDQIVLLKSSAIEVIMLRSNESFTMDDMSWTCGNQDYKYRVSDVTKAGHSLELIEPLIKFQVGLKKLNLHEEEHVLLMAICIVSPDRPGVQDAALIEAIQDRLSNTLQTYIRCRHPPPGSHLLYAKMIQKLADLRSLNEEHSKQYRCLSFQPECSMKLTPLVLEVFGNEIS
Peroxisome proliferator-activated receptor gamma (Homo sapiens), sequence (P37231 whole entry, looked up): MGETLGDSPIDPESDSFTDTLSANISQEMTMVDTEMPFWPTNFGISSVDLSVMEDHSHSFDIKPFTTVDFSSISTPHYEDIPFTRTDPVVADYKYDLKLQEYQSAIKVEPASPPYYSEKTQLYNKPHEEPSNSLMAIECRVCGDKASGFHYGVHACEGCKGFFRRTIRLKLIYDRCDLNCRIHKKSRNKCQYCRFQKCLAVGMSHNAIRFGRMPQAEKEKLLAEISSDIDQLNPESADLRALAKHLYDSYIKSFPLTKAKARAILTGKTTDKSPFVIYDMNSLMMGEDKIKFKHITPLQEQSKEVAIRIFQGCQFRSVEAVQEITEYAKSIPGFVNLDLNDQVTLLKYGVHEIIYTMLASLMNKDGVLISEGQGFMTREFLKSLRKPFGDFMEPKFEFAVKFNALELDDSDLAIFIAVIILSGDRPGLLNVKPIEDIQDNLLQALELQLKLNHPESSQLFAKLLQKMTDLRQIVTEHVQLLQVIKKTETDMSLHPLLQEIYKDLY
Thyroid hormone receptor beta (Homo sapiens), sequence (P10828 whole entry, looked up): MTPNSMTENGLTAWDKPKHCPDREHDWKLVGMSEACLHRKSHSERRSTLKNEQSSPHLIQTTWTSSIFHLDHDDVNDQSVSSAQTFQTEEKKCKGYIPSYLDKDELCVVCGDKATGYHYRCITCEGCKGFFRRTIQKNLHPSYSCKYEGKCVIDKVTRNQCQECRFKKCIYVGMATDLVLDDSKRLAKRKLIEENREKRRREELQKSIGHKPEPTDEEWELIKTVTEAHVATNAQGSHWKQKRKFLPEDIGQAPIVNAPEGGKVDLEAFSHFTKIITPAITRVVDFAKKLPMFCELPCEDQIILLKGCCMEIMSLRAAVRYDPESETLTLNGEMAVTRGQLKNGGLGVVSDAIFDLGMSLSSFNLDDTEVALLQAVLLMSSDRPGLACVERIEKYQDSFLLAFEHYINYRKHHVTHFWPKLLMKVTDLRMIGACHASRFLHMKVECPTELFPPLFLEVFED
Cytochrome P450 3A4 (Homo sapiens), sequence (P08684 whole entry, looked up): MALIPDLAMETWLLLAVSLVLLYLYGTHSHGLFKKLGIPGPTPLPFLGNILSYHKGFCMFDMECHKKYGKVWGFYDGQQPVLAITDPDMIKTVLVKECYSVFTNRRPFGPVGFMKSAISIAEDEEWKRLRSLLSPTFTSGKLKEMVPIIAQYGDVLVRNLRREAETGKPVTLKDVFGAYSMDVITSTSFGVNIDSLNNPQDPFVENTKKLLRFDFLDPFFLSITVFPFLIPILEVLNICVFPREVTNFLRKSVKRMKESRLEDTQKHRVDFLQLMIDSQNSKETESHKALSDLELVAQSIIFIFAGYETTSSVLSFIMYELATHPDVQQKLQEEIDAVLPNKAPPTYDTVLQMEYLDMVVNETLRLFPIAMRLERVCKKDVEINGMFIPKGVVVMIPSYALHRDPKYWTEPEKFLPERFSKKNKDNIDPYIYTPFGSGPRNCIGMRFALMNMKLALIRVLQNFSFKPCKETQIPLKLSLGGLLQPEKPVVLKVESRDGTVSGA
Nuclear receptor ROR-gamma (Homo sapiens), sequence (P51449 whole entry, looked up): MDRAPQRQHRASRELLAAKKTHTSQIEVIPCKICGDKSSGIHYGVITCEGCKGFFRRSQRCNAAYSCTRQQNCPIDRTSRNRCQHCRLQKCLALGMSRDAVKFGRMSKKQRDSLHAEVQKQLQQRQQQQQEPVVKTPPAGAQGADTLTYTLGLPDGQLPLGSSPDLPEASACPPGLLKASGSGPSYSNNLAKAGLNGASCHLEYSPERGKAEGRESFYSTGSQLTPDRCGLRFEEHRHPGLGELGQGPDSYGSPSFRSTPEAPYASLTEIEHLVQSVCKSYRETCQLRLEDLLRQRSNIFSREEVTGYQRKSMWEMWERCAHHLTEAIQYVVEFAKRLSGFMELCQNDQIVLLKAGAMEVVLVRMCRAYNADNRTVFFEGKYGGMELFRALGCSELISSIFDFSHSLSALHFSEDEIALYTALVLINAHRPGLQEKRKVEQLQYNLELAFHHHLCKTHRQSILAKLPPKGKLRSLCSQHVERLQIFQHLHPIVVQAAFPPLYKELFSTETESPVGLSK
Voltage-gated inwardly rectifying potassium channel KCNH2 (Homo sapiens), sequence (Q12809 whole entry, looked up): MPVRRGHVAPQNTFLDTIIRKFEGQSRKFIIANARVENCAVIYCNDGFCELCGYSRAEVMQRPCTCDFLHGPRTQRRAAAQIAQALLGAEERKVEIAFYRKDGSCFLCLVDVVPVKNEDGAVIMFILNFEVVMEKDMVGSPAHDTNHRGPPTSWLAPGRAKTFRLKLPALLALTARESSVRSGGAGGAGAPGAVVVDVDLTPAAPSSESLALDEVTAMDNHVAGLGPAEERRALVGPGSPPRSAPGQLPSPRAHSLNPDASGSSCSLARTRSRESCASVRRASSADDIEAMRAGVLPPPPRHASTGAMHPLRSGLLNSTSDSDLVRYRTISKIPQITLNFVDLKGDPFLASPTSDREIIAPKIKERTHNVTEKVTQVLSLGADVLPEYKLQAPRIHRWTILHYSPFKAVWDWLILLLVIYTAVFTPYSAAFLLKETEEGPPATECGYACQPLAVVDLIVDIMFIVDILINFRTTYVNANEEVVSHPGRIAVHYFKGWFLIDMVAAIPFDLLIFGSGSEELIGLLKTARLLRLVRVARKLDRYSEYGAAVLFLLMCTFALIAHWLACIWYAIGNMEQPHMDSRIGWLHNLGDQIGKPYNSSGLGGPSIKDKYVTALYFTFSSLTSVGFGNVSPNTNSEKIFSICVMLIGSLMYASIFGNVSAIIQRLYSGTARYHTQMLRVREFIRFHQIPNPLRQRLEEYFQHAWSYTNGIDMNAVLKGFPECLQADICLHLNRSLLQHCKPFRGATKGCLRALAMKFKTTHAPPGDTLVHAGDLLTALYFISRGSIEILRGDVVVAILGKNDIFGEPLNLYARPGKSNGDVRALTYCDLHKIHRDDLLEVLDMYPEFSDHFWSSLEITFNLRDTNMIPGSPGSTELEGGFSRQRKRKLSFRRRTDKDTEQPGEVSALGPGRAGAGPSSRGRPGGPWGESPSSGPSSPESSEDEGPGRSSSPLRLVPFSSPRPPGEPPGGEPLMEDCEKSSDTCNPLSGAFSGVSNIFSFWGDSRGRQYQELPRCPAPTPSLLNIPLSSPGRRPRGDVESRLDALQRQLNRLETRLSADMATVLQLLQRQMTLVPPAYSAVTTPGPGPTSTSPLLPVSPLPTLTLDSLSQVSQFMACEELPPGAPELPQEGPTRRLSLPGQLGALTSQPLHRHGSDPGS
Nuclear receptor subfamily 1 group I member 2 (Rattus norvegicus), sequence (Q9R1A7 whole entry, looked up): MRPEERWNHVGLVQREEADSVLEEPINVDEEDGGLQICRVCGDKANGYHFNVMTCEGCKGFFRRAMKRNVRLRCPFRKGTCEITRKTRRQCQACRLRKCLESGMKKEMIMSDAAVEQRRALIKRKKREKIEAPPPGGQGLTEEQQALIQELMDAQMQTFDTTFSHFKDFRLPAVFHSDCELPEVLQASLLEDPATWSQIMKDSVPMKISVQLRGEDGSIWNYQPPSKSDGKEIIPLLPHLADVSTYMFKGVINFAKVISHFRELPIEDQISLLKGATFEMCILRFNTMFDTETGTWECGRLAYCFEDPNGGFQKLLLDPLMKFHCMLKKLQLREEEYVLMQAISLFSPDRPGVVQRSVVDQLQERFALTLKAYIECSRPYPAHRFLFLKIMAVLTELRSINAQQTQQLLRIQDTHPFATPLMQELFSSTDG
Tumor necrosis factor (Homo sapiens), sequence (P01375 whole entry, looked up): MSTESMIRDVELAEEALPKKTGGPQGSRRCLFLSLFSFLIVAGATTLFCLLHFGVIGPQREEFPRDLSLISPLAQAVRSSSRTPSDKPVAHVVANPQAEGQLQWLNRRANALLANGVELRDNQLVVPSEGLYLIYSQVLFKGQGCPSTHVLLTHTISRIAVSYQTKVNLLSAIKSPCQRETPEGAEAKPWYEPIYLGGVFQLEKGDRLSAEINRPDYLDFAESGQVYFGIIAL

| Structure (SMILES) | Potency [1] | Potency [2] | outcome [3] | outcome [4] | Potency [5] | Potency [6] | Potency [7] | outcome [8] | outcome [9] | activity change % (negative = inhibition) [10] | Potency [11] | Potency [12] | Potency [13] | outcome [14] | Potency [15] | max response [16] | max response [17] | max response [18] | outcome [19] | Potency [20] |
| --- | --- | --- | --- | --- | --- | --- | --- | --- | --- | --- | --- | --- | --- | --- | --- | --- | --- | --- | --- | --- |
| O=C(O)CBr | inactive | inactive | inactive | inactive | inactive | inactive | inactive | inactive | inactive | 11.6% | inactive | inactive | inactive | inactive | inactive | 9.96% | 6.1% | 2.42% | inactive | – |
| O=C(O)c1cc(Cl)ccc1Cl | inactive | inactive | inactive | inactive | inactive | inactive | inactive | – | inactive | 12.5% | inactive | inactive | inactive | inactive | inactive | -0.443% | – | -1.07% | inactive | inactive |
| N#CCCC#N | inactive | inactive | inactive | inactive | inactive | inactive | inactive | inactive | inactive | 5.23% | inactive | – | – | inactive | inactive | 1.41% | -2.73% | 2.24% | inactive | inactive |
| Cc1coc2c1CCC(C)C2 (stereo not drawn) | inactive | inactive | inactive | inactive | inactive | inactive | inactive | – | inactive | 22.1% | inactive | inactive | inactive | inactive | inactive | -1.7% | 2.25% | – | – | inactive |
| CC(C)(C)C(O)(CCc1ccc(Cl)cc1)Cn1cncn1 (stereo not drawn) | inactive | inactive | inactive | – | 0.501 µM (active) | – | – | inactive | inactive | -8.05% and 4.64% | 20 µM (active) | inactive | inactive | inactive | – | -4.58% and -0.482% | -1.87% and -20% | – | – | inactive |
| [O-][Cl+]O | inactive | inactive | inactive | – | inactive | inactive | inactive | inactive | inactive | – | inactive | inactive | inactive | inactive | inactive | 3.42% | -2.54% | – | – | inactive |
| Oc1cc(Cl)ccc1Cl | inactive | inactive | inactive | inactive | – | inactive | – | inactive | inactive | -3.5% | inactive | – | inactive | inactive | inactive | 14.5% and -2.04% | 5.28% and -9.5% | -2.5% and -2.48% | inactive | inactive |
| C=CCc1cc(OC)c2c(c1)OCO2 | inactive | inactive | inactive | – | 10 µM (active) | inactive | inactive | inactive | inactive | 4.98% | inactive | inactive | inactive | inactive | inactive | -2.49% | – | -3.31% | inactive | inactive |
| CCC[N+](=O)[O-] | inactive | inactive | inactive | inactive | inactive | inactive | – | inactive | inactive | -9.22% | inactive | inactive | inactive | inactive | inactive | – | 2.89% | 7.37% | inactive | inactive |
| CC1CC(=O)O1 (stereo not drawn) | inactive | inactive | inactive | inactive | inactive | inactive | inactive | inactive | inactive | – | inactive | inactive | inactive | inactive | inactive | -3.76% | -7.61% | 0.366% | inactive | inactive |
| ClC(Br)Br | inactive | inactive | inactive | inactive | inactive | inactive | inactive | inactive | – | 16% | inactive | inactive | inactive | inactive | inactive | 0.446% | 0.132% | 0.757% | inactive | inactive |
| CCCCC#N | inactive | inactive | inactive | inactive | inactive | inactive | inactive | – | – | -12.9% | inactive | inactive | inactive | inactive | inactive | -5.38% | 2.15% | -0.572% | inactive | inactive |
| Nc1cc(Cl)ccc1Cl | inactive | inactive | inactive | inactive | inactive | inactive | inactive | – | – | 16.8% | inactive | inactive | inactive | inactive | inactive | 5.24% | 7.64% | 4.7% | inactive | inactive |
| Cc1cccc(N)c1C | inactive | inactive | inactive | inactive | inactive | inactive | inactive | inactive | inactive | 2.82% | inactive | inactive | inactive | inactive | inactive | 1.88% | – | -0.698% | inactive | inactive |
